Assay outcomes: PubChem, National Center for Advancing Translational Sciences (NCATS)
PLK1 PBD inh – PLK1 (human) polo-box domain binding inhibition. hit rate 2.8% among 360,000. Plk1 PBD binding of FITC phosphopeptide, fluorescence polarization. P53350. Potency, µM, inactives show max response, negative = inhibition, usual class: inhibitors; also: potency is read from the fitted curve at half-maximal effect; series mostly up to about 57 µM; % is scaled to controls: 0 for no effect and ±100 for the full control effect; nearly all actives have a fitted effect of over 65% in size
uPA generation – cell surface uPA generation inhibition | cell surface uPA generation assay, qHTS | Potency, µM (highest dose often 38.3 µM), for the others: at the top dose activity change, negative = inhibition, most hits filed as inhibitors | hit rate 0.31% among 330,000 | AID 540303; active = well fitted inhibition curve with a large enough effect; inconclusive = small, poorly fitted or top-dose-only effect; inactive = no such curve, though single readings can be large or run the other way; tested in mouse RAW 264.7 cells; also: potency is read from the fitted curve at half-maximal effect; % is scaled to controls: 0 for no effect and ±100 for the full control effect; nearly all actives have a fitted effect of over 55% in size
VDR inh – vitamin D3 receptor (human) inhibition; P11473; VDR-SRC2-3 peptide fluorescence polarization, 2 h; Potency, µM, without a hit: max response, negative = inhibition, usual class: inhibitors; hit rate 0.93% among 400,000; AID 504847; also: potency is read from the fitted curve at half-maximal effect; % is scaled to controls: 0 for no effect and ±100 for the full control effect
Target sequence (P11473 whole entry, looked up): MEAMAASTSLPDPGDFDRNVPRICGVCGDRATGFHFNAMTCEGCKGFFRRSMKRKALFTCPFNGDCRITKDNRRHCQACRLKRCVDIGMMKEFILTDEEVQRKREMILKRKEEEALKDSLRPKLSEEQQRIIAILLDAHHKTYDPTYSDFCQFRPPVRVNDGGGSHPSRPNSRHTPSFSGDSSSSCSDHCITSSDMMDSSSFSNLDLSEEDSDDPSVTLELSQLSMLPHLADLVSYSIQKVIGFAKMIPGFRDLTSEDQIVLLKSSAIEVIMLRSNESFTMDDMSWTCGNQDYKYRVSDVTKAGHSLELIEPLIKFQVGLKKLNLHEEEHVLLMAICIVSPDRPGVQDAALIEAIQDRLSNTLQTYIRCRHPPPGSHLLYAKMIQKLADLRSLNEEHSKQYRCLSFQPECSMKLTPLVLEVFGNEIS
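Fluorescence polarization assay measuring small-molecule disruption of VDR binding to the coregulator peptide SRC2-3. Compounds were pin-transferred (23 nl) into the reagent mix and incubated 2 h at room temperature before reading.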
TSHR antag – human thyrotropin receptor antagonism; P16473; TSHR-expressing cells, TSH-stimulated cAMP HTRF, 2 h; hits give low values; activity change, negative = inhibition, % at 11.5 µM; hit rate 0.2% among 330,000; AID 504810;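 active = activity change below a set negative limit, meaning inhibition stronger than a set level, cut at about -70% in these data; inconclusive = activity change between two set negative limits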; also: % is scaled to controls: 0 for no effect and ±100 for the full control effect
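Freshly harvested TSHR cells receive pin-tooled compound, then EC80 TSH at 4nM final. After 2 hours at 37 deg C, antibody in lysis buffer and cAMP-d2 are added; 30 minutes at ambient temperature precede the HTRF read.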
PTAP TSG101 blk – blocks PTAP/TSG101 interaction to inhibit HIV-1 budding. Fluorescence polarization, FITC-PTAP peptide / Tsg101 binding. Potency, µM (series often up to 115 µM), for inactives: at the highest dose activity change, negative = inhibition, hits mostly inhibitors. AID 493005. 340,000 tested, under 10 active. Q99816; active = well fitted inhibition curve with a large enough effect in the main read-out, with a control signal flat, not every such curve was filed as active; inconclusive = small, poorly fitted or top-dose-only effect, or effect the other way, or a change in a side signal; inactive = no such curve, though single readings can be large or run the other way; also: potency is read from the fitted curve at half-maximal effect; % of control where 0% means no effect
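Tsg101 binding domain (10 uM final) was mixed with compound and a FITC-labeled PTAP peptide (50 nM final) in HEPES pH 7.5 buffer with NaCl, Tween 20, EDTA and TCEP; fluorescence polarization was read after 20 min at r.t.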
* marks the source's active call; other numbers are inactive results; ? = inconclusive; · = no result given; ! = not confirmed by another sample. Rows were chosen to be rich in hits. Some 3.1% of all compounds tested hit in one or more screens of this group. Unless noted, calls follow the shape of the dose curve; as a rule, active = well fitted curve in the direction sought with a large enough effect; inconclusive = small, poorly fitted or top-dose-only effect, or another doubt; inactive = no such curve, though single readings can be large; an effect the other way counts as inactive or inconclusive.

SMILES	PLK1 PBD inh	uPA generation	VDR inh	TSHR antag	PTAP TSG101 blk
O=C1CCN2C=Nc3cccc4ccc1c2c34	3.8µM*	-2%	-16%	-7	?
Cc1ccc(C(=O)c2c3ccc([N+](=O)[O-])cc3[n+]([O-])n2CCC(N)=O)cc1	-9%	1.4µM*	-24%	-3	-3%
Cc1cc(NC(=O)Nc2ccc(N(C)C)cc2)c2cc(F)cc(F)c2n1	·	·	18µM*!	·	·
Oc1ccc(/C=N/N=C(c2ccccc2)c2ccccc2)c(O)c1O	12µM*	-9%	-27%	2	-1%
COc1cc2c(cc1OC)/C(=C/C(=O)c1ccc(C)cc1)NCC2	-12%	3%	1%	-1	0%
Cn1c(=O)c2cc(S(=O)(=O)NC(Cc3ccccc3)C(=O)NCC3CCCO3)ccc2n(C)c1=O (stereo not drawn)	1%	-33%	-5%	7	-3%
Cc1nnc(SCC2=C(C(=O)O)N3C(=O)C(NC(=O)COc4ccc(F)cc4)C3SC2)s1 (stereo not drawn)	?	-3%	79µM*	3	-2%
CCC(=O)N1CCc2cc(Br)cc(S(=O)(=O)CCC(=O)Nc3cccc(CC)c3)c21	·	·	-2%	·	·
CCN(C(=O)COC(=O)c1cc([N+](=O)[O-])ccc1N1CCCCC1)C1CCS(=O)(=O)C1 (stereo not drawn)	-14%	-3%	-2%	-2	1%
COc1cccc(N2CCN(Cc3cc(=O)oc4cc(C)ccc34)CC2)c1	·	·	9%	·	·
Cc1ccccc1NC(=O)Nc1ccccc1C(N)=O	27µM*	?	-25%	-5	-6%
COc1cccc(CSc2nc3ccccc3c3nc(CCn4c(C)nc5ccccc54)nn23)c1	·	·	2%	·	·
Cc1cccc(NC(=O)CSc2nccn2-c2cccc(Cl)c2)c1C	·	·	5%	·	·
CCOc1ccc(NC(=O)C(=O)NCCN2CCN(S(=O)(=O)c3ccccc3)CC2)cc1	24µM*	·	?	13	1%
CN(C)c1ccc(C(=S)N2CCCCCC2)cc1	?	·	2%	-6	-2%
CC(=O)N1CCc2cc(S(=O)(=O)CCC(=O)Nc3ccc(C)cc3Br)ccc21	·	·	-29%	·	·
c1ccc(Nc2nc(N3CCCCC3)nc(N3CCCCC3)n2)cc1	21µM*	4%	-14%	17	0%
COc1cc(/C=N/O)ccc1OCc1ccc(Cl)cc1	·	·	·	3	·
CC1=C(C(N)=O)C(c2ccncc2)n2nc(-c3ccccc3Cl)nc2N1 (stereo not drawn)	30µM*	-23%	9%	-3	-3%
COc1ccc(OC)c(NC(=O)N2CC3CCCN3c3ccccc32)c1 (stereo not drawn)	·	·	15%	·	·
O=C(Cn1nc2ccccc2n1)N/N=C/c1cc([N+](=O)[O-])ccc1O	7.5µM*	-9%	-22%	-9	-11%
COc1ccc(C2(C(=O)c3ccccc3)C(=O)c3ccccc3C2=O)cc1	12µM*	-20%	?	-1	-3%
O=C1Nc2ccccc2C1Cc1ccccc1 (stereo not drawn)	-29%	3%	-13%	17	-4%
Cc1c(Cl)c([N+](=O)[O-])nn1CCCC(=O)Nc1sc2c(c1C(N)=O)CCC(C)C2 (stereo not drawn)	-8%	-1%	-4%	3	-3%
COc1ccc(C)cc1N1CC(C(=O)Nc2cccc(C(=O)NC3CC3)c2)CC1=O (stereo not drawn)	2%	·	·	·	·
SMILES	PLK1 PBD inh	uPA generation	VDR inh	TSHR antag	PTAP TSG101 blk
CCN(CC)CCNC(=O)c1cc2cc3ccc(OC)cc3nc2o1	-14%	1%	5%	-7	-7%
CS[C@@H]1SC[C@H]2C(=O)N(C)C(C(C)C)C(=O)OC[C@@H](NC(=O)c3cnc4ccccc4n3)C(=O)N[C@@H](C)C(=O)N(C)[C@H]1C(=O)N(C)C(C(C)C)C(=O)OC[C@@H](NC(=O)c1cnc3ccccc3n1)C(=O)N[C@@H](C)C(=O)N2C (stereo partly drawn)	·	·	17%	·	·
CCCCn1c(NS(=O)(=O)c2ccc(C)cc2)c(S(=O)(=O)c2ccccc2)c2nc3ccccc3nc21	9.5µM*	0%	?	24	-2%
O=C1ON=C(c2ccccc2)/C1=C/c1cccnc1	-23%	-13%	-7%	0	-8%
COc1ccc(NC(=O)C(=O)NCC(c2cccnc2)N2CCc3ccccc3C2)cc1 (stereo not drawn)	·	·	3%	·	·
CCOc1ccc(N2C(=O)C(Cl)=C(Nc3ccccc3O)C2=O)cc1	8.4µM*	-22%	-19%	-3	0%
Cc1ccc(Nc2n[nH]c(=S)s2)c(C)c1	24µM*	·	·	·	·
CC1=C(c2ccc(Cl)cc2)S(=O)(=O)NC1=NCc1ccc(C)cc1	·	·	9%	·	·
Cn1c(CN2CCOCC2)nnc1SCC(=O)Nc1cc(Cl)ccc1Cl	0%	1%	13%	4	-5%
CCn1c(N)c(C(=O)NCc2cccnc2)sc1=S	-27%	-1%	-5%	0	0%
O=C(Cc1ccccc1)NC1CCN(C(=O)NCc2ccccc2)CC1	27µM*	5%	-5%	-1	-6%
O=C(NC1CCCCC1)Oc1cc2oc(=O)sc2cc1Br	2.1µM*	-1%	45µM*	22	1%
CCc1oc2ccccc2c1C(=O)c1cc(I)c(O)c(I)c1	·	·	32µM*	·	·
COC(=O)c1ccc(-n2nnnc2SC)cc1	21µM*	0%	-18%	0	-4%
COc1ccc(C(C[N+](=O)[O-])c2c(C)[nH]n(-c3ccccc3)c2=O)cc1 (stereo not drawn)	24µM*	-14%	?	6	-2%
Cn1cc(CN2CCCC(C(=O)Nc3cccc(-n4cccn4)c3)C2)cn1 (stereo not drawn)	1%	-3%	0%	-13	-5%
Cc1nn(CCCC(=O)Nc2cc(Oc3ccccc3)cc([N+](=O)[O-])c2)c(C)c1[N+](=O)[O-]	3%	3%	-8%	-42	0%
CCCc1nc2ccc(NC(C)=O)cc2c(=O)n1Cc1ccc(Cl)cc1	-9%	-3%	17%	0	-2%
COC(=O)c1c(C)oc2ccc(N(C(=O)Oc3ccccc3)S(=O)(=O)c3ccc(C(C)(C)C)cc3)cc12	·	·	7%	·	·
O=c1[nH]c2ccccc2nc1CCc1ccccc1	27µM*	3%	7%	-5	0%
COc1cccc(-n2nnnc2SCC(=O)Nc2ccc(NC(C)=O)cc2)c1	24µM*	2%	-18%	-10	-2%
Cc1ccc(CNC(=O)c2ccc3c(=O)[nH]c4c(C(=O)NCC5CCCO5)sc(=S)n4c3c2)cc1 (stereo not drawn)	?	-1%	-16%	-35	-3%
Nc1c(N=Nc2ccc(-c3ccc(N=Nc4cc(S(=O)(=O)O)c5ccccc5c4N)cc3)cc2)cc(S(=O)(=O)O)c2ccccc12	·	·	28µM*	·	·
Cc1nc([N+](=O)[O-])c(Br)n1Cc1ccccc1	?	10µM*	-15%	6	-8%
CCOC(=O)C(CS)NCCN[C@@H](CS)C(=O)OCC (stereo partly drawn)	·	·	28µM*	·	·
O=C(c1cnccn1)N1CCC2(CCCN(c3cccc(-c4ccccc4)c3)C2)CC1	·	·	35µM*	·	·
CC1=CC(=O)C=C(C)C1=NOC(=O)/C=C\c1ccccc1	1.3µM*	-7%	2%	0	-4%
